The source made the active and inactive calls. How the source made its calls: active means hit-call score of the fitted dose curve at least 0.9, where 1 is the maximum; inactive means score below 0.9.
Read-out: Broad substrate specificity ATP-binding cassette transporter ABCG2 (Homo sapiens) (UniProt Q9UNQ0)
Assay: LTEA_HepaRG_ABCG2: Life Technologies and Expression Analysis (LTEA) Assay for ABC Transporter (ABCG2) using HepaRG (AID 2283465)
Conditions: mRNA level, 48 h; actives raise or lower the signal
Procedure: LTEA_HepaRG is a cell based, multiplexed-readout assay that uses HepaRG, a human liver cell line, with measurements taken at 48 hours after chemical dosing on a 96-well plate.LTEA_HepaRG_ABCG2 is one of 102 assay component(s) measured in the LTEA HepaRG cell culture assay. It is a marker of Steatosis/NR mediated transport.Data from the assay component LTEA_HepaRG_ABCG2 was analyzed into 1 endpoint. This assay endpoint, LTEA_HepaRG_ABCG2, was analyzed with bidirectional fitting relative to DMSO as the negative control and baseline of activity. Using a type of inducible reporter, measures of mRNA induction for gain or loss-of-signal activity can be used to understand regulation of transcription factor activity. To generalize the intended target to other relatable targets, this assay endpoint is annotated to the transporter intended target family, where the subfamily is ABC transporter.
A total of 1060 chemcials from the ToxCast library were tested in eight-point concentration-response experiments. Cell culture and cytotoxicity assays were conducted at Thermo Fisher Scientific's Custom Services facility (Madison, WI). A single lot of human HepaRG cells (Thermo Fisher Scientific, Frederick, MD) was used for the cell culture experiments. 96-well format collagen type I coated plates of human HepaRG cells were prepared using established methods. Briefly, cryopreserved HepaRG cells were thawed, plated at a density of approximately 100,000 cells/well in HepaRG Thaw, Plate, and General Purpose media (HPRG770, Thermo Fisher Scientific), and incubated for 48 hours. 0.5% DMSO was selected as vehicle control to balance the requisite need of DMSO in HepaRG cultures to maintain differentiation (for example, baseline metabolism, proportions of hepatocytes vs. cholangiocytes), while enabling further hepatic receptor pathway activation (for example, PXR and CAR) in response to chemical exposure. 48 hours after plating, the culture medium was replaced with HepaRG Serum-Free Incudtion Media. Cells were exposed to each test chemical in duplicate and maintained in CO2 incubators for another 48 hours. Chemical plates were thawed to room temperature and 200x concentrations of treatment groups were prepared. 8-point conentration-reponse curves were made with the highest exposure at 100 uM, followed by half-log dilutions, all in 0.5% DMSO. Each test plate contained variouse controls, induction positive controls (1mM phenobarbital), cytotoxicity positive controls ([…] aflatoxin B1), vehicle controls (0.5% DMSO), and total lysis controls (0.5% DMSO). Cell morphology images were taken using an Essen IncuCyte FLR automated microscope, with six 96-well plates imaged in about 24 minutes. Images were captured and exported and JPEG files. Spent culture media was transfered to black-well plates for the LDH assay, and remaining media was sorted at -80 C for later use. Cells were treated with RLT buffer and frozen until shipped for gene expression analysis. Total RNA was isolated from the cell suspension in 75 uL of Buffer RLT (Qiagen, Germantown, MD 20874) by Quintiles/Expression Analysis (Durham, NC) using a custom isolation procedure. Total RNA from each plate well was transferred to a preamplification plate. Fluidigm's 96.96 Dynamic ArrayTM (Fluidigm, Amsterdam, the Netherlands) technology was used for gene expression analyses by quantitative reverse transcription polymerase chain reaction (qRT-PCR, performed by Quintiles/Expression Analysis, Durham, NC)89. Standard TaqManTM Assays (Applied Biosystems/ThermoFisher Scientific, Foster City, CA) were used to assess the expression of 93 genes selected based on their selectivity and sensitivity to important hepatic receptors known to be modulated by environmental chemicals; importance in human hepatocyte functionality; and hepatotoxicity. […]

Chain of Broad substrate specificity ATP-binding cassette transporter ABCG2 (Homo sapiens) (Q9UNQ0 whole entry, looked up): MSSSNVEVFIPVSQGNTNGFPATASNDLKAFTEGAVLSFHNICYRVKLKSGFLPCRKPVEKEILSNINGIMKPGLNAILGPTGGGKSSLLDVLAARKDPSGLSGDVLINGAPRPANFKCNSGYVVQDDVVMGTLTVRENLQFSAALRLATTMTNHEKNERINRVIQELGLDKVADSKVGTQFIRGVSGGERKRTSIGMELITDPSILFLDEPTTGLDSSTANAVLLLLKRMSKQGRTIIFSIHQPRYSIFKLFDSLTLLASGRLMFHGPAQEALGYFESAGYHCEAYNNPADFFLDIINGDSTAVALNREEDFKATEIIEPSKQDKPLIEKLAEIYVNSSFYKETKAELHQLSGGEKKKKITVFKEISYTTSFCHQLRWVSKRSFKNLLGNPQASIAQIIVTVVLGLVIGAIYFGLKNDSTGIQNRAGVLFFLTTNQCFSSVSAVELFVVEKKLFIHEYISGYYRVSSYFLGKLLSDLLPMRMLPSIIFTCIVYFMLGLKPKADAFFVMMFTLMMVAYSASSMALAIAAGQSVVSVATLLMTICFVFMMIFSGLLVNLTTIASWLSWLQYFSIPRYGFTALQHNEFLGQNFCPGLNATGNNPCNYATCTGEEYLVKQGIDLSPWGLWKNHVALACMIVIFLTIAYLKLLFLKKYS

Row | SMILES | outcome | AC50
1 | S=C1NCCN1 | inactive | –
2 | CNc1cnn(-c2cccc(C(F)(F)F)c2)c(=O)c1Cl | – | 17.4 µM (active)
3 | CN(C)NC(=O)CCC(=O)O | inactive | –
4 | CCOP(=O)(SC(C)CC)N1CCSC1=O (stereo not given) | inactive | –
5 | CSc1nc(NC(C)C)nc(NC(C)C)n1 | inactive | –
6 | N#CSCSC#N | inactive | –
7 | CCNc1nc(Cl)nc(NC(C)(C)C#N)n1 | inactive | –
8 | CCC(=O)Nc1ccc(Cl)c(Cl)c1 | inactive | –
9 | CC(C)N(C(=O)SCC(Cl)=C(Cl)Cl)C(C)C | inactive | –
10 | CCCSP(=O)(OCC)SCCC | inactive | –
11 | CNC(=O)ON=C(SC)C(=O)N(C)C | inactive | –
12 | CCc1cnc(C2=NC(C)(C(C)C)C(=O)N2)c(C(=O)O)c1 (stereo not given) | inactive | –
13 | CNC(=O)ON=C(C)SC | inactive | –
14 | CSc1nnc(C(C)(C)C)c(=O)n1N | inactive | –
15 | CCOP(=S)(OCC)SCCSCC | inactive | –
16 | CC(C1CC1)C(O)(Cn1cncn1)c1ccc(Cl)cc1 (stereo not given) | inactive | –
17 | COP(=O)(OC)SCn1c(=O)oc2cc(Cl)cnc21 | inactive | –
18 | C=C(C)[C@H]1Cc2c(ccc3c2O[C@@H]2COc4cc(OC)c(OC)cc4[C@@H]2C3=O)O1 | – | 1.18 µM (active)
19 | CCOP(=S)(Oc1cnc(C(C)(C)C)nc1)OC(C)C (stereo not given) | inactive | –
20 | O=c1ccc(=O)[nH][nH]1 | inactive | –

Row | SMILES | outcome | AC50
21 | Nc1c(Cl)cc([N+](=O)[O-])cc1Cl | – | 80.4 µM (active)
22 | Cc1nn(-c2cc(NS(C)(=O)=O)c(Cl)cc2Cl)c(=O)n1C(F)F | inactive | –
23 | CON=C(C(=O)OC)c1ccccc1CON=C(C)c1cccc(C(F)(F)F)c1 | inactive | –
24 | CC1=NNC(=O)N(/N=C/c2cccnc2)C1 | inactive | –
25 | CC(=NC#N)N(C)Cc1ccc(Cl)nc1 | inactive | –
26 | CCc1cccc(C)c1N(C(=O)CCl)C(C)COC (stereo not given) | inactive | –
27 | CN(C)[C@@H]1C(=O)C(C(N)=O)=C(O)[C@@]2(O)C(=O)C3=C(O)c4c(O)cccc4[C@@](C)(O)[C@H]3[C@H](O)[C@@H]12 | inactive | –
28 | Cc1ccn2nc(S(=O)(=O)Nc3c(F)cccc3F)nc2n1 | inactive | –
29 | CCOC(=O)COc1cc(-c2nn(C)c(OC(F)F)c2Cl)c(F)cc1Cl | inactive | –
30 | CC1(C(=O)Nc2ccc(O)c(Cl)c2Cl)CCCCC1 | inactive | –
31 | COP(=O)(OC)OC(Br)C(Cl)(Cl)Br (stereo not given) | inactive | –
32 | C#CCC1=C(C)C(OC(=O)C2C(C=C(C)C)C2(C)C)CC1=O (stereo not given) | – | 9.87 µM (active)
33 | CC(Oc1cccc(Cl)c1)C(=O)O (stereo not given) | – | 5.79 µM (active)
34 | CCOP(=O)(OCC)Oc1cc(C)nc(C(C)C)n1 | inactive | –
35 | CC(COc1ccc(Oc2ccccc2)cc1)Oc1ccccn1 (stereo not given) | – | 20.6 µM (active)
36 | CCOP(=O)(NC(C)C)Oc1ccc(SC)c(C)c1 (stereo not given) | inactive | –
37 | CCCCSP(=O)(SCCCC)SCCCC | – | 50 µM (active)
38 | CCCOCC(=Nc1ccc(Cl)cc1C(F)(F)F)n1ccnc1 | – | 15.8 µM (active)
39 | CN(C)C(=O)Nc1cccc(C(F)(F)F)c1 | inactive | –
40 | CNC(=O)Oc1cccc2c1OC(C)(C)O2 | inactive | –
